Values without a mark were called inactive. Inconclusive results are not listed. Where a call stands in place of a potency, no number is given. Calls of active or inactive are those of the source. Unless noted, calls follow the shape of the dose curve; as a rule, active = well fitted curve in the direction sought with a large enough effect in the repeat runs; inconclusive = weak or mixed curves; inactive = no such curve, though single readings can be large; an effect the other way counts as inactive or inconclusive.
How the values were obtained:
[1] = qHTS assay to identify small molecule antagonists of the glucocorticoid receptor (GR) signaling pathway - cell viability counter screen (AID 720693); also: nearly all actives have a fitted effect of over 55% in size
[2] = qHTS assay for identifying genotoxic compounds that show differential cytotoxicity against isogenic chicken DT40 cell lines with known DNA damage response pathways - wild type cell line (AID 743012); also: nearly all actives have a fitted effect of over 60% in size
Summary of the method: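 Cells (DT40 wild type, 300/well) are treated with DMSO-dissolved compounds after a ~0.5 h pre-incubation and kept 40 h at 37 C/5% CO2. Viability is then measured by CellTiter-Glo luminescence following 30 min at room temperature.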

[3] = qHTS assay for identifying genotoxic compounds that show differential cytotoxicity against isogenic chicken DT40 cell lines with known DNA damage response pathways - Rev3 mutant cell line (AID 743014); also: nearly all actives have a fitted effect of over 55% in size
[4] = qHTS assay for identifying genotoxic compounds that show differential cytotoxicity against isogenic chicken DT40 cell lines with known DNA damage response pathways - Rad54/Ku70 mutant cell line (AID 743015); also: nearly all actives have a fitted effect of over 60% in size
[5] = qHTS assay to identify small molecule antagonists of the androgen receptor (AR) signaling pathway - cell viability counter screen (AID 743033; also: nearly all actives have a fitted effect of over 45% in size)
[6] = qHTS assay to identify small molecule antagonists of the androgen receptor (AR) signaling pathway using the MDA cell line - cell viability counter screen (AID 743041; also: nearly all actives have a fitted effect of over 45% in size)
Summary of the method: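 Same-well cytotoxicity was assessed by CellTiter-Fluor in MDA-kb2 AR-luc cells after 16 h of compound treatment under R1881 agonism.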

[7] = qHTS assay to identify small molecule antagonists of the thyroid receptor (TR) signaling pathway - cell viability counter screen (AID 743064); also: nearly all actives have a fitted effect of over 50% in size
Summary of the method: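 In rat pituitary GH3.TRE-Luc reporter cells co-exposed to compound and 1 nM T3 for 23.5 h, cytotoxicity was assessed with CellTiter-Fluor in the same wells, read by fluorescence.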

[8] = qHTS assay to identify small molecule antagonists of the thyroid receptor (TR) signaling pathway (AID 743065); also: series mostly up to about 70 µM; nearly all actives have a fitted effect of over 55% in size
Summary of the method: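 GH3.TRE-Luc rat pituitary cells (two TREs driving luciferase) were dosed with compound, then stimulated with 1 nM T3 (final) for 23.5 h at 37 C. ONE-Glo luminescence was the read-out, with CellTiter-Fluor fluorescence as the cytotoxicity counter-screen.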

[9] = test system: thyroid hormone receptor (rat, GH3 cells); assay: qHTS assay to identify small molecule agonists of the thyroid receptor (TR) signaling pathway (AID 743066; calls by dose curve)
[10] = biological target: Estrogen receptor (Homo sapiens) (UniProt P03372); assay: qHTS assay to identify small molecule antagonists of the estrogen receptor alpha (ER-alpha) signaling pathway (AID 743069; active = well fitted curve in the direction sought with a large enough effect in the signal ratio in the repeat runs, not every such curve was filed as active; the % refers to the signal ratio)
Estrogen receptor (Homo sapiens), sequence (P03372 whole entry, looked up): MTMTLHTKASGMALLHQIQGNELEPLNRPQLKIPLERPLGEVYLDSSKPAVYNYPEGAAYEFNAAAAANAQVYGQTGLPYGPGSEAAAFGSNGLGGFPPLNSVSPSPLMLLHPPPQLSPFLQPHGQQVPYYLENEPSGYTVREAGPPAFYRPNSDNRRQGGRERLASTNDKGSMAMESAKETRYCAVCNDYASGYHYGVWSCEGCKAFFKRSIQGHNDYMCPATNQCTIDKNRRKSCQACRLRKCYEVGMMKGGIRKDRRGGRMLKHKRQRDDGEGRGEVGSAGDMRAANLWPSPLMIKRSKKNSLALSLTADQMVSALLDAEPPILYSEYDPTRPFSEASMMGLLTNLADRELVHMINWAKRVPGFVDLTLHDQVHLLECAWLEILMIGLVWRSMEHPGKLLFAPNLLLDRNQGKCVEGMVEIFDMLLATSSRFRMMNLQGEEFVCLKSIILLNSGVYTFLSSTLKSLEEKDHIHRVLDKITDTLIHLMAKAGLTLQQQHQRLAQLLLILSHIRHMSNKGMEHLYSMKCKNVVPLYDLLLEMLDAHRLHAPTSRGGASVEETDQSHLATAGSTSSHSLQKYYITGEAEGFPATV
Summary of the method: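 Reporter cells (ER-alpha-bla, HEK293 background) are conditioned overnight in stripped-serum medium (2% charcoal-stripped FBS). Compound and 17beta-estradiol exposure runs 18 hr at 37C, 5% CO2.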

[11] = qHTS assay to identify small molecule antagonists of the estrogen receptor alpha (ER-alpha) signaling pathway - cell viability counter screen (AID 743074; calls by dose curve;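 also: HEK293 cells carrying ER-alpha-UAS-bla reporter stimulated with 17beta-estradiol; nearly all actives have a fitted effect of over 45% in size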)
[12] = biological target: Estrogen receptor (Homo sapiens) (UniProt P03372); assay: qHTS assay to identify small molecule agonists of the estrogen receptor alpha (ER-alpha) signaling pathway (AID 743075; calls by dose curve;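 also: HEK293 GripTite cells with ER-alpha and UAS-driven beta-lactamase reporter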)
[13] = biological target: Estrogen receptor (Homo sapiens) (UniProt P03372); assay: qHTS assay to identify small molecule agonists of the estrogen receptor alpha (ER-alpha) signaling pathway using the BG1 cell line (AID 743079); also: nearly all actives have a fitted effect of over 20% in size; also: potency is read from the fitted curve at half-maximal effect
[14] = qHTS assay to identify small molecule antagonists of the estrogen receptor alpha (ER-alpha) signaling pathway using the BG1 cell line (AID 743080; calls by dose curve;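 also: BG1 cells stimulated with 17beta-estradiol alongside compound; series mostly up to about 70 µM; nearly all actives have a fitted effect of over 25% in size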)
Summary of the method: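 BG1-Luc-4E2 cells (endogenous full-length ER-alpha, 4xERE luciferase) hormone-starved 5 days in charcoal-stripped FBS, plated 4,000/well for 24 h, then compound plus 17beta-estradiol for 21.5 h at 37 C; ONE-Glo luminescence read.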

[15] = qHTS assay to identify small molecule antagonists of the estrogen receptor alpha (ER-alpha) signaling pathway using the BG1 cell line - cell viability counter screen (AID 743081);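 also: compound given together with 17beta-estradiol as the ER stimulus; series mostly up to about 70 µM; nearly all actives have a fitted effect of over 45% in size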
Aromatase (Homo sapiens) = Aromatase (Homo sapiens) (UniProt P11511); assay: qHTS assay to identify aromatase inhibitors (AID 743083); also: series mostly up to about 70 µM; nearly all actives have a fitted effect of over 55% in size
Aromatase (Homo sapiens), sequence (P11511 whole entry, looked up): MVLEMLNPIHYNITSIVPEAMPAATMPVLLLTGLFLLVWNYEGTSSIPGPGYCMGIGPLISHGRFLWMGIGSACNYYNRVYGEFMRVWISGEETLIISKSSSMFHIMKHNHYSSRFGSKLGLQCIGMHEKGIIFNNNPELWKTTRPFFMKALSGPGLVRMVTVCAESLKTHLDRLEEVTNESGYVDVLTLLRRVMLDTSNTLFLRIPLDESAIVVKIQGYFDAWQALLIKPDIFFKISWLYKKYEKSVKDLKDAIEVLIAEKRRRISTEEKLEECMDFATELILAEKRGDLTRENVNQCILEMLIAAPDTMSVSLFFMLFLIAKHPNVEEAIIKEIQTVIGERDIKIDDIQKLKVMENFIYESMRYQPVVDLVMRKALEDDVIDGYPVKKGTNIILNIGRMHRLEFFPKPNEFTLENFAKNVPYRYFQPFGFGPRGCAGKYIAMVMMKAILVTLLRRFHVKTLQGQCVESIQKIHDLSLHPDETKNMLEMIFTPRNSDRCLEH

[16] = biological target: Androgen receptor (Homo sapiens) (UniProt P10275); assay: qHTS assay to identify small molecule agonists of the androgen receptor (AR) signaling pathway using the MDA cell line (AID 743040; also: nearly all actives have a fitted effect of over 20% in size)
Androgen receptor (Homo sapiens), sequence (P10275 whole entry, looked up): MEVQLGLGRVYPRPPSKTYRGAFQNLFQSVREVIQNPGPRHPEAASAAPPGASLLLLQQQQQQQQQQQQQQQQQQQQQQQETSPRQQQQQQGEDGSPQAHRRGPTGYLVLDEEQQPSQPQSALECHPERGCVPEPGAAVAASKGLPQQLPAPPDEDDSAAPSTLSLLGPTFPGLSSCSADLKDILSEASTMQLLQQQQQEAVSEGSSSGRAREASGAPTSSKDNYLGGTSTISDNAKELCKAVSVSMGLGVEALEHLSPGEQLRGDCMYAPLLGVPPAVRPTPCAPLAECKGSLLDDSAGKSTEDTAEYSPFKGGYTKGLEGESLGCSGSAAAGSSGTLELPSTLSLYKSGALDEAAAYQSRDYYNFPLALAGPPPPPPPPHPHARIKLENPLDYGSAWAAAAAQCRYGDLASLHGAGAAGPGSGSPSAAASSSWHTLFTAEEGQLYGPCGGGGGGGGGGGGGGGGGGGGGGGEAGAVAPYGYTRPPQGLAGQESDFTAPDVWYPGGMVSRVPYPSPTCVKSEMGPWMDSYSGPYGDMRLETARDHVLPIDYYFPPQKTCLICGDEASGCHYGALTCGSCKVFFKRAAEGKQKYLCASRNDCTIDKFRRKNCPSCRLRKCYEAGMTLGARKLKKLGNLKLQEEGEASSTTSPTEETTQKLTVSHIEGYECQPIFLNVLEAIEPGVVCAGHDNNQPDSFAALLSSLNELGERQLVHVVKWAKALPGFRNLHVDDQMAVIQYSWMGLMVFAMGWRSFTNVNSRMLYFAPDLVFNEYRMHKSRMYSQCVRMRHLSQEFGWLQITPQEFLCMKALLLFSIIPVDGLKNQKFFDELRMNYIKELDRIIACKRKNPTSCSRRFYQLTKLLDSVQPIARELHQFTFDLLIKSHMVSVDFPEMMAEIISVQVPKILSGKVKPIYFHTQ
Summary of the method: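 Human breast carcinoma MDA-kb2 reporter cells (MMTV-luc, AR/GR elements) were treated for 16 h at 37C in 0% CO2 following a 5 h settling period. Signal was quantified by ONE-Glo luminescence.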

[17] = biological target: Androgen receptor (Homo sapiens) (UniProt P10275); assay: qHTS assay to identify small molecule antagonists of the androgen receptor (AR) signaling pathway using the MDA cell line (AID 743042; also: nearly all actives have a fitted effect of over 55% in size)
Summary of the method: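 MDA-kb2 breast carcinoma cells carrying MMTV-luciferase (AR/GR responsive) were co-treated with compounds and the agonist R1881 for 16 h at 37C. Inhibition read as ONE-Glo luminescence; CellTiter-Fluor fluorescence measured in parallel for cytotoxicity.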

Compound | outcome [1] | Potency [2] | Potency [3] | Potency [4] | Potency [5] | Potency [6] | Potency [7] | Potency [8] | outcome [9] | outcome [10] | outcome [11] | outcome [12] | Potency [13] | Potency [14] | outcome [15] | Potency (Aromatase (Homo sapiens)) | outcome [16] | Potency [17]
CO[C@@H]1[C@@H](OC(N)=O)[C@@H](O)[C@H](Oc2ccc3c(O)c(NC(=O)c4ccc(O)c(CC=C(C)C)c4)c(=O)oc3c2C)OC1(C)C | inactive | inactive | inactive | inactive | inactive | inactive | inactive | inactive | inactive | inactive | inactive | inactive | inactive | inactive | inactive | inactive |  | 
NS(=O)(=O)c1ccc(NC(=O)CCC(=O)O)cc1 | inactive | inactive | inactive | inactive | inactive | inactive | inactive | inactive | inactive | inactive | inactive | inactive | inactive | inactive | inactive | inactive |  | 
CC(=O)NCCCCCC(=O)O | inactive | inactive | inactive | inactive | inactive | inactive | inactive | inactive | inactive | inactive | inactive | inactive | inactive | inactive | inactive | inactive |  | 
CN(C)c1ccc(C=O)cc1 | inactive | inactive | inactive | inactive | inactive | inactive | inactive | inactive | inactive | inactive | inactive | inactive | 54.5 µM (active) | inactive | inactive | inactive |  | 
NNc1nnc(NN)c2ccccc12 | inactive | inactive | inactive | inactive | inactive | inactive | inactive | inactive | inactive | inactive | inactive | inactive | inactive | inactive | inactive | inactive |  | 
O=C1c2ccccc2C(=O)C1c1ccccc1 | inactive | inactive | inactive | inactive | inactive | inactive | inactive | inactive | inactive | inactive | inactive | inactive | inactive | inactive | inactive | inactive |  | 
CC(C)(C)OC(=O)c1ccc(O)cc1 | inactive | inactive | inactive | inactive | inactive | inactive | inactive | inactive | inactive |  | inactive |  |  |  | inactive | inactive | inactive | inactive
C[C@@H](O)[C@H]1C(=O)N2C(C(=O)O)=C(SCCN=CN)C[C@H]12 | inactive | inactive | inactive | inactive | inactive | inactive | inactive | inactive | inactive | inactive | inactive | inactive | inactive | inactive | inactive | inactive |  | 
CCOc1cc(NC(C)=O)ccc1C(=O)OC | inactive | inactive | inactive | inactive | inactive | inactive | inactive | inactive | inactive | inactive | inactive | inactive | inactive | inactive | inactive | inactive |  | 
CCCCC(CC)COCCO (stereo not drawn) | inactive | inactive | inactive | inactive | inactive | inactive | inactive | inactive | inactive | inactive | inactive | inactive | inactive | inactive | inactive | inactive |  | 
O=C(CCNNC(=O)c1ccncc1)NCc1ccccc1 | inactive | inactive | inactive | inactive | inactive | inactive | inactive | inactive | inactive | inactive | inactive | inactive | inactive | inactive | inactive | inactive |  | 
CC(=O)Nc1cccc(C)c1 | inactive | inactive | inactive | inactive | inactive | inactive | inactive | inactive | inactive | inactive | inactive | inactive | inactive | inactive |  | inactive |  | 
CC(C)C[C@H](NC(=O)CNC(=O)[C@H](Cc1ccc(O)cc1)NC(=O)[C@H](CO)NC(=O)[C@H](Cc1c[nH]c2ccccc12)NC(=O)[C@H](Cc1cnc[nH]1)NC(=O)[C@@H]1CCC(=O)N1)C(=O)N[C@@H](CCCN=C(N)N)C(=O)N1CCC[C@H]1C(=O)NCC(N)=O (stereo in doubt) | inactive | inactive | inactive | inactive | inactive | inactive | inactive | inactive | inactive |  | inactive |  |  |  |  |  |  | 
CC(=O)c1sc(C)nc1C | inactive | inactive | inactive | inactive | inactive | inactive | inactive | inactive | inactive |  | inactive |  |  |  | inactive | inactive |  | 
CCCCCCCCC1CCC(=O)O1 (stereo not drawn) | inactive | inactive | inactive | inactive | inactive | inactive | inactive | inactive | inactive |  |  | inactive |  |  | inactive | inactive |  | 
O=C1CCCC(=O)O1 | inactive | inactive | inactive | inactive | inactive | inactive | inactive | inactive | inactive | inactive |  | inactive | inactive | inactive | inactive | inactive |  | 
CCCCCOC(=O)CCC | inactive | inactive | inactive | inactive | inactive | inactive | inactive | inactive | inactive |  | inactive |  |  |  | inactive | inactive |  | 
Cc1c(I)c(=O)n(-c2ccccc2)n1C | inactive | inactive | inactive | inactive | inactive | inactive | inactive | inactive | inactive | inactive |  | inactive | inactive | inactive | inactive | inactive |  | 
O=C(NCC(O)CO)c1c(I)c(C(=O)NCC(O)CO)c(I)c(N(CCO)C(=O)CO)c1I (stereo not drawn) | inactive | inactive | inactive | inactive | inactive | inactive | inactive | inactive | inactive |  | inactive |  |  |  | inactive |  |  | 
CCN1CCc2nc(N)oc2CC1 | inactive | inactive | inactive | inactive | inactive | inactive | inactive | inactive | inactive |  | inactive | inactive | inactive | inactive | inactive | inactive |  | 
CCCCCCCCCCl | inactive | inactive | inactive | inactive | inactive | inactive | inactive | inactive | inactive |  | inactive |  |  |  | inactive | inactive |  | 
O=S(=O)(O)CCN1CCN(CCO)CC1 | inactive | inactive | inactive | inactive | inactive | inactive | inactive | inactive | inactive |  | inactive |  |  |  | inactive | inactive |  | 
CCOC(=O)/C=C/c1ccccc1 | inactive | inactive | inactive | inactive | inactive | inactive | inactive | inactive | inactive | inactive |  | inactive | inactive | inactive | inactive | inactive |  | 
BrCCCCCBr | inactive | inactive | inactive | inactive | inactive | inactive | inactive | inactive | inactive | inactive |  | inactive | inactive | inactive | inactive | inactive |  | 
CCC(C=O)CC | inactive | inactive | inactive | inactive | inactive | inactive | inactive | inactive | inactive |  | inactive |  |  |  | inactive | inactive |  | 
Nc1ncnc(Nc2ccccc2)n1 | inactive | inactive | inactive | inactive | inactive | inactive | inactive | inactive | inactive | inactive | inactive | inactive |  |  | inactive | inactive |  | 
C=CC(OCC)OCC | inactive | inactive | inactive | inactive | inactive | inactive | inactive | inactive | inactive |  | inactive |  |  |  | inactive | inactive |  | 
CN(C)C(=O)CNC(=O)Cc1ccccc1 | inactive | inactive | inactive | inactive | inactive | inactive | inactive | inactive | inactive | inactive | inactive | inactive | inactive | inactive |  | inactive |  | 
Cc1ccc2c(c1)OCC(=O)CO2 | inactive | inactive | inactive | inactive | inactive | inactive | inactive | inactive | inactive | inactive | inactive | inactive |  | inactive | inactive | inactive |  | 

— PubChem BioAssay (Tox21)
